Bioassay records: PubChem, National Center for Advancing Translational Sciences (NCATS)
Rows were chosen to be rich in hits. Some 7.6% of all compounds tested hit in one or more screens of this group.
p53 reactivator = restores transcriptional activity of mutant p53; Potency, µM (top dose mostly 92.2 µM), hits mostly activators; AID 504706; H1299 p53-A138V BP100-luciferase reporter, luminescence, 24 h; actives 0.063% (n = 320,000); note: nearly all actives have a fitted effect of over 45% in size
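p53-null H1299 cells stably carrying temperature-sensitive p53-A138V and a BP100-luciferase reporter were pinned with compounds (4-point, 1:5 series) and held 24 hrs at 37 deg C. Luminescence was read 10 min after detection reagent.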
ELG1 DNA repair = inhibitors of ELG1-dependent DNA repair in HEK293T cells | HEK293T ELG1-luciferase reporter, luminescence, 16 h; DNA damage induced by 5-fluorouridine | Potency, µM (doses to about 46.1 µM), most hits filed as inhibitors | actives 2.3% (n = 330,000) | AID 504467; note: nearly all actives have a fitted effect of over 55% in size
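Reporter activity after DNA damage by 5-fluorouridine is monitored. Compound-treated cells incubate 16 hr at 37 °C, then ONE-Glo is added for 30 min before luminescence reading.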
Giardia killer = Giardia lamblia killing; Giardia lamblia trophozoite viability; actives 0.15% (n = 340,000); activity change, % at 7.66 µM, hits read low; AID 540267; in the data active = activity change below about -80%; inconclusive = between about -30% and that limit;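 note: parasites exposed to compound for two days anaerobically before the ATP read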
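Giardia lamblia trophozoites (100 cells/well) were incubated with compounds for 48 h at 37 deg C under anaerobic conditions. Viability was read as ATP content by one-step luminescence after 15-30 min at room temperature.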
Gal4-VP16 FLuc = counter-screen for ROR gamma inhibitors: Gal4-VP16 reporter. actives 3.5% (n = 310,000). Drosophila S2 Gal4-VP16 UAS-luciferase, luminescence, 20 h. AID 2546. Potency, µM (titrated, usually from 53.6 µM), actives largely listed as inhibitors;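 note: Gal4-VP16 expression switched on by copper sulfate through the metallothionein promoter; nearly all actives have a fitted effect of over 50% in size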
BRCA1 expr act = activators of BRCA1 expression | MCF7-BRCA1-FFLuc reporter, luminescence, 48 h; response scale: scaled: vehicle 0%, 10 µM genistein 100% | Potency, µM (top dose mostly 46.1 µM), actives largely listed as activators | actives 1.1% (n = 380,000); note: nearly all actives have a fitted effect of over 80% in size
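Cells: MCF7-BRCA1-FFLuc, 2000/well. Exposure: 48 h, 37 °C, 5% CO2. Read: luminescence, 15 min post-substrate. Controls: genistein 10 microM (maximal activation), DMSO (neutral).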
RORg inh = inhibitors of mouse ROR gamma transcriptional activity | AID 2551 | P51450 | Drosophila S2 Gal4-RORgamma UAS-luciferase reporter, 20 h | actives 5.4% (n = 310,000) | Potency, µM (series often up to 53.6 µM), actives largely listed as inhibitors; note: nearly all actives have a fitted effect of over 60% in size
Target sequence (P51450 whole entry, looked up, the tested form may be a part): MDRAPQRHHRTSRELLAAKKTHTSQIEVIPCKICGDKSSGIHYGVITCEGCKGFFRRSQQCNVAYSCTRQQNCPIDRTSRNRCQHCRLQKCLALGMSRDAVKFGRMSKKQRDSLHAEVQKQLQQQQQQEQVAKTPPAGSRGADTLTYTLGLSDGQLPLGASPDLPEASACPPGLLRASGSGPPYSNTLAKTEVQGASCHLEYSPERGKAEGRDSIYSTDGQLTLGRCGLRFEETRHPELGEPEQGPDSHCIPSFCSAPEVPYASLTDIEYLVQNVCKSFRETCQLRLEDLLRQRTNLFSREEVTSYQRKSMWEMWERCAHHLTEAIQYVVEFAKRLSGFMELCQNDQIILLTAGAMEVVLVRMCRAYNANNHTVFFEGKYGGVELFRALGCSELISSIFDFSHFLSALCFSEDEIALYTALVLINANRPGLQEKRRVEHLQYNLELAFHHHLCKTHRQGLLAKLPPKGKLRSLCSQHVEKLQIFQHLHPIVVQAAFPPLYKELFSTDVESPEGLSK
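Luciferase reporter read in Schneider cells carrying Gal4-RORγ (mouse) and UAS-Photinus luciferase; cells given compound 1 h before 700 uM copper sulfate induction, then incubated 20 h at ambient temperature.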
A number is an active result; - = inactive; ? = inconclusive; . = no result given; [ ] = another dose, or the depositor's remark. Unless noted, calls come from the whole dose curve; as a rule, active = well fitted curve in the direction sought with a large enough effect; inconclusive = small, poorly fitted or top-dose-only effect, or another doubt; inactive = no such curve, though single readings can be large; an effect the other way counts as inactive or inconclusive.

SMILES	p53 reactivator	ELG1 DNA repair	Giardia killer	Gal4-VP16 FLuc	BRCA1 expr act	RORg inh
CCCc1nc2c(C)cc(Br)cn2c1Cc1ccccc1	.	.	.	.	-	.
O=C(N/N=C/c1ccc(Br)s1)c1cccnc1	-	-	-	15.8µM	-	1.26µM
Cc1c(C(=O)Nc2ccc(Nc3ccccc3)cc2)cccc1[N+](=O)[O-]	.	?	-	.	-	.
COc1ccc(S(=O)(=O)N2CCC(C(=O)Nc3ccccc3C)CC2)c2cccnc12	-	18.4µM	-	-	-	-
O=S1(=O)N=C(N/N=C/C=C/c2ccccc2)c2ccccc21	-	-	-	0.63µM	-	0.4µM
Cc1cc(Cl)ccc1NC(=S)Nc1cccnc1	-	-	-	?	-	12.6µM
COC(C[C@H]1O[C@@H]1C(=O)COCc1ccccc1)OC	.	.	-	.	-	.
C=CCNC(=O)CN1CCC(NC(=O)c2ccco2)CC1	-	-	-	-	-	-
CC(C)CN1C(=O)NC(NC(=O)c2ccco2)(C(F)(F)F)C1=O (configuration not stated)	-	-	-	-	-	-[10 µM]
CCC(=O)c1ccc(OCc2ccc(C(=O)OC)cc2)cc1	-	?	-	-	-	-
Cc1ccc2c(c1)N(CCC(=O)NCc1ccc(F)cc1)C(=O)CO2	.	.	.	.	-	.
Cn1nc(-c2ccccc2)nc1-c1ccccc1	?	?	-	.	-	.
CCOc1ccc(NC(=S)Nc2ccccc2C2CC2)cc1	-	-	-	11µM	-	2.8µM
Cn1c(COc2ccc(Br)cc2)nnc1SC1CCc2ccccc2C1=O (configuration not stated)	-	?	-	?	-	22.4µM
O=C(Nc1nccs1)C(NS(=O)(=O)c1ccc(Br)s1)c1ccccc1 (configuration not stated)	-	?	-	?	-	11µM
CCN(CC(=O)Nc1ccccc1SC)Cc1nc2ccccc2c(=O)[nH]1	-	-	-	0.79µM	-	0.22µM
COc1cc(/C=N/Nc2nc(Nc3ccc(C)cc3)nc(-n3nc(C)cc3C)n2)cc(OC)c1OC	-	?	-	?	-	-
CC(Oc1ccccc1)C(=O)NNC(=O)c1ccccn1 (configuration not stated)	-	-	-	?	-	7.9µM
Cc1ccc(S(=O)(=O)NC(C)C(=O)NC2CC2)cc1 (configuration not stated)	-	-	-	-	-	-
O=[N+]([O-])c1nn(-c2ccccc2)[n+]([O-])c1N1CCN(c2ccccc2)CC1	-	-	-81.1	-	-	-
COc1cc(OC)cc(C(=O)NC(=S)Nc2ccc3c4c(cccc24)CC3)c1	-	-	-	5.62µM	-	?
C=C1CCC[C@]2(C)C[C@H]3OC(=O)C(CN4CCOCC4)[C@H]3C[C@@H]12 (some centres not stated)	-	-	-	-	-	-
CC(NS(=O)(=O)c1ccc2c(c1)C(=O)c1cc(S(=O)(=O)NC(C)C(=O)O)ccc1-2)C(=O)O (configuration not stated)	-	?	-	-	-	-
Cc1cccn2cc(CNc3ccccc3)nc12	?	?	-	-	14.1µM	?
Cc1cccc(-n2c(C)c(-c3ccccc3)[nH]c2=S)c1	-	-	-	7.9µM	-	1.1µM
SMILES	p53 reactivator	ELG1 DNA repair	Giardia killer	Gal4-VP16 FLuc	BRCA1 expr act	RORg inh
O=C(c1ccc(Cn2c(=S)[nH]c3ccc(Br)cc3c2=O)cc1)N1CCN(C2CCCCC2)CC1	-	?	-	?	-	11µM
CCN(CC)c1ccc(NC(=O)Cn2cc3c(n2)CCC(C)C3)c(C)c1 (configuration not stated)	-	?	-	11.2µM	-	-
Oc1ccc(/C=N/n2c(COc3ccccc3)n[nH]c2=S)c(O)c1	-	-	-	-	-	-
O=C(c1ccc2c3c(cccc13)CC2)C1CCCN(Cc2ccccn2)C1 (configuration not stated)	-	?	-	11.2µM	-	3.55µM
C/C(=N\NC(=O)C1CC1)c1ccc(C)c(C)c1	-	?	-	-	10µM	-
COCCNC(=S)Nc1cc2oc3ccccc3c2cc1OC	-	?	-	7.1µM	-	5.6µM
CCOC(=O)c1ccccc1NC(=S)N1CCCCC1	-	-	-	-	-	?
COc1ccc2c(c1)oc1c(SCc3nc4ccccc4[nH]3)nc(C)nc12	-	?	-	.	-	.
CCOC(=O)C1(C)CCCN(C(=O)c2cccc(C#N)c2)C1 (configuration not stated)	.	.	.	.	-	.
O=C(C1CCN(S(=O)(=O)c2cccc3cccnc23)CC1)N1CC=C(c2ccccc2)CC1	-	23.1µM	.	-	.	-
CCOC(=O)/C(C#N)=C/c1c(OCC)n(CC)c2ccccc12	-	?	-	-	-	-
Cc1cccc(-n2cc(CN3CCCN(C=O)CC3)c(-c3cccc(F)c3)n2)c1	-	-	-	-	-	-
CCOC(=O)c1c(NC(=O)c2ccc(Cl)s2)sc(C)c1C	-	-	-	-	-	-
O=C(COc1cccc2ccccc12)Nc1nc2ccccc2[nH]1	-	-	-	11µM	-	10µM
NC(=O)CC(NC(=O)c1ccccc1)c1ccc(N2CCN(c3ccccn3)CC2)c([N+](=O)[O-])c1 (configuration not stated)	-	?	-	-	-	-
COC(=O)C(=Cc1ccccc1[N+](=O)[O-])C(=O)OC	-	23.1µM	-	-	-	?
CC(C)(C)c1cc(C(=O)/C=C/c2ccc(C(=O)O)cc2)cc(C(C)(C)C)c1	.	.	.	?	.	7.08µM
COc1cc(Cl)c(S(=O)(=O)NCc2ccccn2)cc1Cl	-	-	-	-	-	11µM
CCOC(=O)c1cc(-c2nnc(-c3ccc(Cl)cc3)o2)c(C)nc1C	-	-	-	-	-	-
CC1CCN(C(=O)c2ccc(-c3ccccc3Cl)o2)CC1	?	?	-	.	?	.
CCOC(=O)c1cc(-c2cccs2)nc2c1c(C)nn2-c1ccccn1	-	?	-	7.1µM	-	1.8µM
CCOC(=O)N/N=C/c1cc(C)n(-c2ccccc2)c1C	?	?	-	-	-	-
CCN(CC)S(=O)(=O)c1ccc(N/N=C/c2ccc(O)cc2)nc1	-	?	-	-	-	-
CCOc1ccccc1N(C(=O)c1ccccc1Cl)C1=NC(C)(C)CS1	-	-	-	-	-	18µM
COc1cccc(-c2ccc(CN3C(C)C(=O)N(Cc4cn(Cc5ccco5)nn4)CCS3(=O)=O)cc2)c1OC (configuration not stated)	.	.	.	.	-	.
COCCCNC(=O)CN(c1cc([N+](=O)[O-])ccc1OC)S(C)(=O)=O	-	-	-	-	-	-
NC(=O)c1nsc(C(=O)N(c2cccc(F)c2)C(C(=O)NCC2CCCO2)c2c[nH]c3ccccc23)c1N (configuration not stated)	-	-	-	-	-	-
CCOc1ccc(N2C(=O)CC(Sc3nc(C)cc(C)n3)C2=O)cc1 (configuration not stated)	-	-	-	-	-	-[10 µM]
